{"source": "ChEMBL document CHEMBL3433997", "about": "“St. Jude Leishmania screening dataset” (2016)", "type_in_all_cases": "functional", "key": {"[1]": {"target": "Solute carrier family 2, facilitated glucose transporter member 1 (Homo sapiens) (UniProt P11166)", "sequence (P11166 whole entry)": "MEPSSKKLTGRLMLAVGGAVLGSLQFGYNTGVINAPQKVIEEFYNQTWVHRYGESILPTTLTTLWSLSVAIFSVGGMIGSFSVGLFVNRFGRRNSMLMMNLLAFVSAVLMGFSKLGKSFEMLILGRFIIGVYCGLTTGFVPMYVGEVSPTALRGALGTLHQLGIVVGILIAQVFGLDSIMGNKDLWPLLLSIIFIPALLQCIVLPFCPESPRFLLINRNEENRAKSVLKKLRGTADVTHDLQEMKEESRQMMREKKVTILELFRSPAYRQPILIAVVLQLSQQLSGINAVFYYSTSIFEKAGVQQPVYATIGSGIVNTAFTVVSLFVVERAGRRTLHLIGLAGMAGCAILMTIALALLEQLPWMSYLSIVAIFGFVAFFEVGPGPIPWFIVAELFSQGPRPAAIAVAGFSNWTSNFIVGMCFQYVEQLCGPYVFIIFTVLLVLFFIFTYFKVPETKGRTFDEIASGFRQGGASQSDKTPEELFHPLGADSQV", "test": "ST_JUDE_LEISH: Cytotoxicity at 2uM final concentration against transgenic Leishmania Mexicana promastigotes LmGLUT1 that are glucose transport deficient and complemented with the human glucose transporter GLUT1. Activity is measured by DNA content using SYBR green in vitro"}, "[2]": {"target": "Hexose transporter 1 (Plasmodium falciparum) (UniProt O97467)", "test": "ST_JUDE_LEISH: Cytotoxicity at 2uM final concentration against transgenic Leishmania Mexicana promastigotes LmPfHT that are glucose transport deficient and complemented with the Plasmodium falciparum hexose transporter. Activity is measured by DNA content using SYBR green in vitro"}, "[3]": {"target": "Glucose transporter (Leishmania mexicana) (UniProt O61059)", "test": "ST_JUDE_LEISH: Cytotoxicity at 2uM final concentration against transgenic Leishmania Mexicana promastigotes LmGT2 that are glucose transport deficient and complemented with the L. Mexicana glucose transporter 2. Activity is measured by DNA content using SYBR green in vitro"}}}
{"smiles": "CCOc1ccc(C(=O)Nc2cc(Br)c3c(c2)CNCC3)cc1C#N", "values": [{"measurement": "inhibition", "setting": "[1]", "value": 6.36, "unit": "%"}, {"measurement": "inhibition", "setting": "[2]", "value": 5.03, "unit": "%"}, {"measurement": "inhibition", "setting": "[3]", "value": 5.78, "unit": "%"}]}
{"smiles": "Cc1ccc(Nc2nc(C)cc(Nc3cccc(NS(C)(=O)=O)c3)n2)cc1", "values": [{"measurement": "inhibition", "setting": "[1]", "value": 11.5, "unit": "%"}, {"measurement": "inhibition", "setting": "[2]", "value": 12.5, "unit": "%"}, {"measurement": "inhibition", "setting": "[3]", "value": 9.23, "unit": "%"}]}
{"smiles": "NC(=O)COc1cccc2c1CCN(CCN1CCC(NC(=O)c3ccc(-c4ccc(Cl)cc4)cc3)CC1)C2", "values": [{"measurement": "inhibition", "setting": "[1]", "value": 1.06, "unit": "%"}, {"measurement": "inhibition", "setting": "[2]", "value": 4.42, "unit": "%"}, {"measurement": "inhibition", "setting": "[3]", "value": 2.71, "unit": "%"}]}
{"smiles": "FC(F)(F)c1ccc2[nH]c(-c3ccc(-c4cccc(CN5CCC(CCN6CCCCC6)CC5)c4)cc3)nc2c1", "values": [{"measurement": "inhibition", "setting": "[1]", "value": 3.12, "unit": "%"}, {"measurement": "inhibition", "setting": "[2]", "value": 4.82, "unit": "%"}, {"measurement": "inhibition", "setting": "[3]", "value": 2.53, "unit": "%"}]}
{"smiles": "CC(CN1CCN(C)CC1)C(=O)Nc1ccc(-c2cccc(-c3nc4cc(F)ccc4[nH]3)c2)cc1", "note": "(stereo not drawn)", "values": [{"measurement": "inhibition", "setting": "[1]", "value": 2.46, "unit": "%"}, {"measurement": "inhibition", "setting": "[2]", "value": 2.1, "unit": "%"}, {"measurement": "inhibition", "setting": "[3]", "value": 5.11, "unit": "%"}]}
{"smiles": "Nc1cccc(CNCc2cccc(-c3csc(-c4nc5ccccc5[nH]4)c3)c2)c1", "values": [{"measurement": "inhibition", "setting": "[1]", "value": 2.32, "unit": "%"}, {"measurement": "inhibition", "setting": "[2]", "value": 2.29, "unit": "%"}, {"measurement": "inhibition", "setting": "[3]", "value": 1.68, "unit": "%"}]}
{"smiles": "OC(CNc1ccnc(Nc2ccccc2)n1)c1cccc(C(F)(F)F)c1", "note": "(stereo not drawn)", "values": [{"measurement": "inhibition", "setting": "[1]", "value": 4.65, "unit": "%"}, {"measurement": "inhibition", "setting": "[2]", "value": 4.22, "unit": "%"}, {"measurement": "inhibition", "setting": "[3]", "value": 0.68, "unit": "%"}]}
{"smiles": "CC(C)C[C@@H](C(=O)N[C@H](C(=O)Nc1nccs1)C(C)(C)C)[C@H](CCC(F)(F)F)N(O)C=O", "values": [{"measurement": "inhibition", "setting": "[1]", "value": 4.27, "unit": "%"}, {"measurement": "inhibition", "setting": "[2]", "value": 6.41, "unit": "%"}, {"measurement": "inhibition", "setting": "[3]", "value": 4.07, "unit": "%"}]}
{"smiles": "CC[C@]1(C)C[C@@H](NC(=O)NC(=O)c2ccc(OC)cc2)[C@]2(C)[C@H](C)CC[C@]3(CCC(=O)[C@H]32)[C@@H](C)[C@@H]1OC(=O)NC(=O)c1ccc(OC)cc1", "values": [{"measurement": "inhibition", "setting": "[1]", "value": 7.7, "unit": "%"}, {"measurement": "inhibition", "setting": "[2]", "value": 5.47, "unit": "%"}, {"measurement": "inhibition", "setting": "[3]", "value": 7.04, "unit": "%"}]}
{"smiles": "COc1ccc(COc2c(OC)cc(Cc3cnc(N)nc3N)cc2OC)cc1", "values": [{"measurement": "inhibition", "setting": "[1]", "value": 5.65, "unit": "%"}, {"measurement": "inhibition", "setting": "[2]", "value": 5.76, "unit": "%"}, {"measurement": "inhibition", "setting": "[3]", "value": 6.57, "unit": "%"}]}
{"smiles": "COc1ccc2ncc(Cl)c(CCN3CC[C@@H](CNCc4cc5c(cn4)OCS5)C3)c2n1", "values": [{"measurement": "inhibition", "setting": "[1]", "value": 6.89, "unit": "%"}, {"measurement": "inhibition", "setting": "[2]", "value": 7.89, "unit": "%"}, {"measurement": "inhibition", "setting": "[3]", "value": 12.2, "unit": "%"}]}
